Reference: PubChem BioAssay (NCATS)
Records with an inconclusive call do not appear. Active and inactive are the calls of the source. Unless noted, calls come from the whole dose curve; as a rule, active = well fitted curve in the direction sought with a large enough effect; inconclusive = small, poorly fitted or top-dose-only effect, or another doubt; inactive = no such curve, though single readings can be large; an effect the other way counts as inactive or inconclusive.

Columns and labels:
[1] = AP1 Signaling Pathway (AID 357; active = well fitted curve in either direction with a large enough effect, not every such curve was filed as active;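 note: ME-180 reporter cells stimulated with EGF at its EC50 level; % is set by controls: 0 for no effect and ±100 for the full control effect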); settings: ME-180 AP-1-bla reporter, EGF-induced, beta-lactamase ratio, 5 h; at 7.69 µM (top of the series) unless noted
Procedure, shortened: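 Beta-lactamase reporter under AP-1 response element, ME-180 background. Stimulus: EC50 EGF. Compound exposure 5 h, 37 °C. Detection: CCF4, 2.5 h RT, 460/530 nm. Values: AC50 from titration.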

[2] = target: Cytochrome P450 1A2 (Homo sapiens) (UniProt P05177); experiment: p450-cyp1a2 (AID 410; calls by dose curve; note: potency is the fitted concentration of half-maximal effect;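 for activity change, negative = inhibition: -100% = full effect of reference inhibitor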)
Sequence of Cytochrome P450 1A2 (Homo sapiens) (P05177 whole entry, looked up): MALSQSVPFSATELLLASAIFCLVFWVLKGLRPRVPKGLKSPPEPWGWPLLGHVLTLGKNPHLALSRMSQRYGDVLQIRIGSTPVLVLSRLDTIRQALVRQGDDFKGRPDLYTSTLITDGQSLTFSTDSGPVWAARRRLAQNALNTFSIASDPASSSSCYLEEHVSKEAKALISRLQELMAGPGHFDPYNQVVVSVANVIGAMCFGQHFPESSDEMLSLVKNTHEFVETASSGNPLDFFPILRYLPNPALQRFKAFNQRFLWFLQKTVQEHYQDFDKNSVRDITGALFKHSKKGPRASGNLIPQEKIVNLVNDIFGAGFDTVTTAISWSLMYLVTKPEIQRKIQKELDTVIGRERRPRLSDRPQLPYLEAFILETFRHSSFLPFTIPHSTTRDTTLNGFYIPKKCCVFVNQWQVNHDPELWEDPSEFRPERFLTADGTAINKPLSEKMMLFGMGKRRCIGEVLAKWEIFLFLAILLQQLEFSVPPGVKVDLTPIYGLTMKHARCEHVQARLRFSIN
Procedure, shortened: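 O-Demethylation of luciferin 6' methyl ether by human CYP1A2 is monitored as luciferase luminescence. Substrate sits at Km (100uM); enzyme is 20nM. Values are scaled to 57 uM furafylline as maximal inhibition.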

[3] = NFAT Signaling Pathway (AID 444; active = well fitted curve in either direction with a large enough effect, not every such curve was filed as active;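 note: carbachol stimulus at about its EC50 of 1 µM final; % is set by controls: 0 for no effect and ±100 for the full control effect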); settings: Jurkat NFAT-bla M1, carbachol, beta-lactamase ratio, 5 h; at 7.69 µM (top of the series) unless noted
Procedure, shortened: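 Jurkat cells carrying an NFAT-driven β-lactamase reporter and co-transfected muscarinic M1 receptor were treated with compound plus carbachol (1 uM final, an EC50 level) for 5 h at 37 °C. CCF4 loading followed for 1 h at RT; 460/530 nm ratio gave %activity.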

[4] = Stat Signaling Pathway (AID 446; active = well fitted curve in either direction with a large enough effect, not every such curve was filed as active;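 note: ME-180 cervical cancer cells given 40 pM IL-6 alongside compound; SIE-controlled beta-lactamase reporter measured as 460/530 nm FRET emission ratio; % is set by controls: 0 for no effect and ±100 for the full control effect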); settings: ME-180 SIE beta-lactamase reporter, IL-6 stimulated, 5 h; at 7.69 µM (top of the series) unless noted
Procedure, shortened: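 Normalization used AC90 stimulation (300 pM IL-6) and AC90 inhibition (125 nM pan-JAK inhibitor at 40 pM IL-6). The underlying signal is SIE-driven beta-lactamase in ME-180 cells after 5 h IL-6 exposure with compound.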

[5] = target: Glucocorticoid receptor (Homo sapiens) (UniProt P04150); experiment: GR-GFP Redistribution (AID 450;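 active = compounds whose dose series gives a full or clear partial fitted curve of increased nuclear translocation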; note: potency is the fitted concentration of half-maximal effect); settings: U2OS GR-GFP nuclear translocation, laser cytometry, 2 h
Sequence of Glucocorticoid receptor (Homo sapiens) (P04150 whole entry, looked up, the tested form may be a part): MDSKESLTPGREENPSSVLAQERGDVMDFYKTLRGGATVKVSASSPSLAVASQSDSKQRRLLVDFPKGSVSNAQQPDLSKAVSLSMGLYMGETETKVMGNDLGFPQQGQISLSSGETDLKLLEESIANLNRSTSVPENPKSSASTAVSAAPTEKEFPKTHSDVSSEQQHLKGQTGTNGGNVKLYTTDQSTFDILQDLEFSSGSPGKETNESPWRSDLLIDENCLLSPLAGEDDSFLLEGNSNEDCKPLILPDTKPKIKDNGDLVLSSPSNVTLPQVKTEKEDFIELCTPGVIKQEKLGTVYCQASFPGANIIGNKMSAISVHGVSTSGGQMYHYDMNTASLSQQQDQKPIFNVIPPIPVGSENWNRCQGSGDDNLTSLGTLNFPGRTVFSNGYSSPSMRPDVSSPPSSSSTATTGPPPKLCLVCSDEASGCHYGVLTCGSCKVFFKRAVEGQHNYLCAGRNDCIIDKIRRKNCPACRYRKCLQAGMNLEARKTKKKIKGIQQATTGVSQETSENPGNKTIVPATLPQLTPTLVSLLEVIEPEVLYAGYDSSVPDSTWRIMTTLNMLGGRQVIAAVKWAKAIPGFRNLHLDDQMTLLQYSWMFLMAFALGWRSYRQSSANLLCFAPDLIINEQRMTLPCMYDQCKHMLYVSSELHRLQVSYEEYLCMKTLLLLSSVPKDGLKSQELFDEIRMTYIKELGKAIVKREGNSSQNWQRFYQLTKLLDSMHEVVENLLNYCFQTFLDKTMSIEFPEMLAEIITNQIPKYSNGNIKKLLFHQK

[6] = target: Glucocorticoid receptor (Homo sapiens) (UniProt P04150); experiment: GR-EFC Redistribution (AID 451; calls by dose curve; note: potency is the fitted concentration of half-maximal effect); settings: CHO-K1 GR-EFC translocation, beta-gal luminescence, 2 h
Procedure, shortened: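 CHO-K1 cells stably expressing nuclear-localized β-gal enzyme acceptor and GR fused C-terminally to the enzyme donor fragment; ligand-driven nuclear translocation restores β-gal by complementation. Compounds titrated up to 46 uM final, 2 h at 37 °C; luminescence read.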

[7] = target: Mitogen-activated protein kinase 10 (Mus musculus) (UniProt Q61831); experiment: JNK3 AlphaScreen Assay (AID 530; active = well fitted curve in either direction with a large enough effect, not every such curve was filed as active;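 note: kinase came from lysate of stimulated human HepG2 cells; signal reports phosphorylation of biotinylated GST-cJun 1-79 at Ser73 with 10 µM ATP; % is set by controls: 0 for no effect and ±100 for the full control effect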)
Procedure, shortened: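 Phosphorylation of biotinylated GST-cJun(1-79) at Ser73 is measured by AlphaScreen proximity luminescence. Enzyme is JNK3 in HepG2 lysates activated with interleukin-1beta and tumor necrosis factor alpha; ATP is 10 uM final.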

[8] = target: 3',5'-cyclic-AMP phosphodiesterase 4B (Homo sapiens) (UniProt Q07343); experiment: qHTS Assay for Inhibitors of PDE-IV (AID 607; active = well fitted activation curve with a large enough effect in the main read-out, with a control signal flat, not every such curve was filed as active; note: % of control where 0% means no effect)
Sequence of 3',5'-cyclic-AMP phosphodiesterase 4B (Homo sapiens) (Q07343 whole entry, looked up): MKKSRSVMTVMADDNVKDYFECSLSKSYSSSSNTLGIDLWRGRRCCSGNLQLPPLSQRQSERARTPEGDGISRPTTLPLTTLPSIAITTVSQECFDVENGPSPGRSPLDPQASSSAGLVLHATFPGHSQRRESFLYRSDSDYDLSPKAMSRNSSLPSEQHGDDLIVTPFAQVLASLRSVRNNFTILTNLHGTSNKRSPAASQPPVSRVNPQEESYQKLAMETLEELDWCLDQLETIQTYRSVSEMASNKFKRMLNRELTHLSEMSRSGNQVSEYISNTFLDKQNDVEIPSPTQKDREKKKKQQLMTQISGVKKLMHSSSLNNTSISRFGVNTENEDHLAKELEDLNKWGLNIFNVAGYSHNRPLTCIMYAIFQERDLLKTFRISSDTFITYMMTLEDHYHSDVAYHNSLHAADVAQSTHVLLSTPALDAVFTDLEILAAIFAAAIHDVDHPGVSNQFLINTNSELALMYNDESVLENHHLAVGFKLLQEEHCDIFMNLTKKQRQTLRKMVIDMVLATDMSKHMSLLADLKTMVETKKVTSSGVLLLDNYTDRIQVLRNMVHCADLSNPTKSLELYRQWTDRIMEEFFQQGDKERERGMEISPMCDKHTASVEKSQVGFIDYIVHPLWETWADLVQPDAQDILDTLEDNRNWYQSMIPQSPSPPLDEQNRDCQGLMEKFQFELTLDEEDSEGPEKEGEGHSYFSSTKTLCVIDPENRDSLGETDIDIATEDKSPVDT
Procedure, shortened: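 HEK293 ACTOne cells with CNG channel (1000/well), endogenous PDE4; membrane potential dye, compounds up to 22.9 uM final. Fluorescence Ex 535/Em 590; RO 20-1724 (100 uM final) as reference.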

[9] = target: Dual specificity protein kinase CLK4 (Homo sapiens) (UniProt Q9HAZ1); experiment: qHTS Assay for Inhibitors of CDC-like Kinase 4 (Kinase-Glo Assay) (AID 1770); note: nearly all actives have a fitted effect of over 65% in size; note: potency is the fitted concentration of half-maximal effect
Sequence of Dual specificity protein kinase CLK4 (Homo sapiens) (Q9HAZ1 whole entry, looked up): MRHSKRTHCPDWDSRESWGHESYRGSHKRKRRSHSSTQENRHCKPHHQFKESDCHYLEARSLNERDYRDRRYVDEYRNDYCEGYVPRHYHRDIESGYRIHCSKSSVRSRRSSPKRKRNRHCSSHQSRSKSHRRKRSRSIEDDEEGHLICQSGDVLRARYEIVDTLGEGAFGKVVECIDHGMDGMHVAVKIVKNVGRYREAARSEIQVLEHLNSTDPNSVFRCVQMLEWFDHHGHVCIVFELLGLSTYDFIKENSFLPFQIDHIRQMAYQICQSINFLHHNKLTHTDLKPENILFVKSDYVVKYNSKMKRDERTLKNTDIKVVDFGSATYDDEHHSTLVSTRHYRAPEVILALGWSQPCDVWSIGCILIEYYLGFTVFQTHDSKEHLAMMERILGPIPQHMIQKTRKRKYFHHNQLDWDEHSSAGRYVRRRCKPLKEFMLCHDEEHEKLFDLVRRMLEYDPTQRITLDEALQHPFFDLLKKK
Procedure, shortened: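 Recombinant human Clk4 (25 nM) phosphorylated RS repeat peptide (100 uM) with 1 uM ATP in Tris pH 7.5/MgCl2/EGTA/DTT/Triton buffer for 4.5 h at room temperature. Residual ATP was quantified by Kinase-Glo luciferase luminescence.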

[10] = target: Dual specificity protein kinase CLK4 (Homo sapiens) (UniProt Q9HAZ1); experiment: qHTS Assay for Inhibitors of CDC-like Kinase 4 (ADP-Glo Assay) (AID 1771); note: nearly all actives have a fitted effect of over 70% in size; note: potency is the fitted concentration of half-maximal effect
Procedure, shortened: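 Compounds are pin-transferred onto substrate mix (100 uM RS peptide, 1 uM ATP), then 25 nM Clk4 is added. After 1 hr at room temperature, ADP-Glo reagent runs 45 min, detection reagent 30 min, then luminescence is read.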

[11] = target: Dual specificity protein kinase CLK4 (Homo sapiens) (UniProt Q9HAZ1); experiment: qHTS Assay for Inhibitors of CDC-like Kinase 4 (ADP-FP Assay) (AID 1795); note: nearly all actives have a fitted effect of over 60% in size; note: potency is the fitted concentration of half-maximal effect
Procedure, shortened: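 Recombinant human Clk4 (6.25 nM) phosphorylated RS repeat peptide (100 uM) with 1 uM ATP in Tris pH 7.5/MgCl2/EGTA/DTT/Triton buffer for one hour. ADP was quantified by Transcreener competitive fluorescence polarization against an ADP calibration curve.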

[12] = target: Ubiquitin carboxyl-terminal hydrolase 1 (Homo sapiens) (UniProt O94782); experiment: Inhibitors of USP1/UAF1: Pilot qHTS (AID 504865); note: nearly all actives have a fitted effect of over 35% in size; note: potency is the fitted concentration of half-maximal effect
Sequence of Ubiquitin carboxyl-terminal hydrolase 1 (Homo sapiens) (O94782 whole entry, looked up): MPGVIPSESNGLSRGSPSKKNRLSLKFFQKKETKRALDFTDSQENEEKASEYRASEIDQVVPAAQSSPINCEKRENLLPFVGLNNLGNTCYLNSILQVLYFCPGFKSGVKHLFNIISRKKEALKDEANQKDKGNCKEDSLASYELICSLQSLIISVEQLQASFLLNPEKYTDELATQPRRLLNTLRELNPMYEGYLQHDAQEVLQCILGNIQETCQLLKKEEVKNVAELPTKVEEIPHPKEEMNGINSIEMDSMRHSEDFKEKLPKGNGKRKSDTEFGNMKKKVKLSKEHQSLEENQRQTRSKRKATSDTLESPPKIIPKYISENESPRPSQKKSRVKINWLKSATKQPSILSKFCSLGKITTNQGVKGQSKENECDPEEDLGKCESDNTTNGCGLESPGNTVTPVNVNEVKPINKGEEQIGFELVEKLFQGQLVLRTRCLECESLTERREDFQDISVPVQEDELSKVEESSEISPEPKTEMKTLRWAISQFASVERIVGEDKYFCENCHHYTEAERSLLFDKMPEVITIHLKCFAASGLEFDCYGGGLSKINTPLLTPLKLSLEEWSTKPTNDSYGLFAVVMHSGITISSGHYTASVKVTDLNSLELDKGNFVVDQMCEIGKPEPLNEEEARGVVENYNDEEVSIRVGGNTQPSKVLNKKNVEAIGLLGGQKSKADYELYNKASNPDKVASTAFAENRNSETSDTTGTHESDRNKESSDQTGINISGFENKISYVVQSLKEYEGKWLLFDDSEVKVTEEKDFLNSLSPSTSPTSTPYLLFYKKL
Procedure, shortened: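 USP1/UAF1 complex (1nM) preincubated with compound 15 min at room temperature, then Ub-Rho substrate (150nM final) added. Fluorescence read kinetically at 480/540 nm, 6 reads every 60 seconds. Buffer: 50mM HEPES pH 7.8, 0.5mM EDTA, 0.1 mg/ml BSA, 1mM TCEP, 0.01% Tween-20.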

[13] = Primary qHTS for small molecule stabilizers of the endoplasmic reticulum resident proteome: Secreted ER Calcium Modulated Protein (SERCaMP) assay (AID 1508630); note: % is set by controls: 0 for no effect and ±100 for the full control effect
Procedure, shortened: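 The SH-SY5Y reporter protocol was run at 3 concentrations up to 38.3 uM (primary) or 11 concentrations (follow-up): 16 h compound, 100 nM thapsigargin for 4 h, then extracellular luciferase luminescence.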

[14] = target: Cytochrome P450 3A4 (Homo sapiens) (UniProt P08684); experiment: qHTS Assay for Activators of Cytochrome P450 3A4 (AID 885); note: nearly all actives have a fitted effect of over 65% in size
Sequence of Cytochrome P450 3A4 (Homo sapiens) (P08684 whole entry, looked up): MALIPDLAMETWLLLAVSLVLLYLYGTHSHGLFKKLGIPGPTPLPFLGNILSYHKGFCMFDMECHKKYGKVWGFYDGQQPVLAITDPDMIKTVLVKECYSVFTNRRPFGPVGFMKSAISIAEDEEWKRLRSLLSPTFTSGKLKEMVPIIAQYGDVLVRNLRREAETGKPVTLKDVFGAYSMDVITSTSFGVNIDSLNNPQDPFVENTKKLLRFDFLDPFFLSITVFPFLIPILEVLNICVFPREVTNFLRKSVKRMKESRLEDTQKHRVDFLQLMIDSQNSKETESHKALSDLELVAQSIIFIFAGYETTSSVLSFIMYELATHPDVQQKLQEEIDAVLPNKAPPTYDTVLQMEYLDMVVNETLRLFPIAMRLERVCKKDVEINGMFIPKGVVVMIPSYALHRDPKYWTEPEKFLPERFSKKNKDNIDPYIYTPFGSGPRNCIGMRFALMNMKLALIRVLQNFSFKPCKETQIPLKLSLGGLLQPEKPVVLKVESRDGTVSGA
Procedure, shortened: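 Human CYP3A4 dealkylates Luciferin-PPXE to luciferin, which luciferase detection converts to light. Substrate was at its KM (25uM), buffer 200mM KPO4, reaction 60 min at RT.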

[15] = qHTS Assay for Identification of Small Molecule Agonists for Hypoxia Response Element Signaling Pathway (AID 914; active = well fitted activation curve with a large enough effect in the signal ratio, with a control signal flat, not every such curve was filed as active; the % refers to the signal ratio; note: potency is the fitted concentration of half-maximal effect; for activation: % of control where 0% means no effect); settings: ME-180 (cervical carcinoma) HRE-bla reporter, beta-lactamase ratio, CoCl2, 17 h; activation: active compounds read high
Procedure, shortened: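 In Opti-MEM containing 0.5% dialyzed FBS and 10 mM HEPES, ME-180 HRE-bla cells received a compound titration and EC50 CoCl2. They were incubated 17 hours, then CCF4-loaded 2.5 hours at room temperature before ratio reading.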

[16] = target: Cytochrome P450 3A4 (Homo sapiens) (UniProt P08684); experiment: qHTS Assay for Inhibitors and Substrates of Cytochrome P450 3A4 (AID 884); note: potency is the fitted concentration of half-maximal effect; nearly all actives have a fitted effect of over 50% in size
Procedure, shortened: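 Luminescent readout of luciferin produced by CYP3A4 (20 nM) dealkylation of Luciferin-PPXE, 25 uM (its KM). NADPH-driven reaction ran 60 min at RT after 10 min compound preincubation; data scaled to 57 uM ketoconazole as 100% inhibition.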

[17] = target: Cytochrome P450 2C19 (Homo sapiens) (UniProt P33261); experiment: qHTS Assay for Inhibitors and Substrates of Cytochrome P450 2C19 (AID 899); note: potency is the fitted concentration of half-maximal effect; nearly all actives have a fitted effect of over 60% in size
Sequence of Cytochrome P450 2C19 (Homo sapiens) (P33261 whole entry, looked up): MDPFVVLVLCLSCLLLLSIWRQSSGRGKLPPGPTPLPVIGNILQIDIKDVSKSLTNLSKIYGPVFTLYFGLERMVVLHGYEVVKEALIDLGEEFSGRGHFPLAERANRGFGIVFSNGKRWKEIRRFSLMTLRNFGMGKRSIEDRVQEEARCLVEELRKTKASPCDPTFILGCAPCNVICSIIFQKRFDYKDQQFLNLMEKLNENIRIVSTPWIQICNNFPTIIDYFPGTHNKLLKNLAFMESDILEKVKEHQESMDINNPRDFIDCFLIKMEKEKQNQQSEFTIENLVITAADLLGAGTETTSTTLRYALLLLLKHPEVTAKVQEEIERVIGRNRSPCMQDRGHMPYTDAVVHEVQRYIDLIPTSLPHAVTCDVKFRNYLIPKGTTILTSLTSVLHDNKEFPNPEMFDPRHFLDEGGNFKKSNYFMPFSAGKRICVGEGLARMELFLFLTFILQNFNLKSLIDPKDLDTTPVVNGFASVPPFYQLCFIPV
Procedure, shortened: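 In 50mM KPO4, the reaction held 5nM enzyme and KM-level (10uM) Luciferin-H EGE; it ran 60 min at 37C after NADPH regeneration and a 10 min compound preincubation. Luminescence values were scaled to 57uM ketoconazole as complete inhibition.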

[18] = target: Cytochrome P450 2C9 (Homo sapiens) (UniProt P11712); experiment: qHTS Assay for Inhibitors and Substrates of Cytochrome P450 2C9 (AID 883); note: potency is the fitted concentration of half-maximal effect; nearly all actives have a fitted effect of over 60% in size
Procedure, shortened: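 CYP2C9 deoxyluciferin hydroxylation, 37C, 60 min with NADPH regeneration; 10nM enzyme, 100uM Luciferin-H (KM). Glo detection reagent stopped reaction; luminescence normalized to sulphaphenazole (57uM) full inhibition.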

[19] = target: Cytochrome P450 2D6 (Homo sapiens) (UniProt P10635); experiment: qHTS Assay for Inhibitors and Substrates of Cytochrome P450 2D6 (AID 891); note: potency is the fitted concentration of half-maximal effect; nearly all actives have a fitted effect of over 60% in size
Procedure, shortened: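 Luminescent read-out of luciferin formed by 5 nM human CYP2D6 demethylating 30 uM Luciferin-ME EGE (Km level) over 60 min at room temperature after NADPH regeneration addition. Data normalized to full inhibition by 1.43 uM quinidine.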

[20] = target: Lysosomal acid glucosylceramidase (Homo sapiens) (UniProt P04062); experiment: Glucocerebrosidase-p2 (AID 348; in the data active = potency below about 10 µM; note: potency is the fitted concentration of half-maximal effect); settings: purified GBA, blue fluorogenic substrate, 40 min
Sequence of Lysosomal acid glucosylceramidase (Homo sapiens) (P04062 whole entry, looked up): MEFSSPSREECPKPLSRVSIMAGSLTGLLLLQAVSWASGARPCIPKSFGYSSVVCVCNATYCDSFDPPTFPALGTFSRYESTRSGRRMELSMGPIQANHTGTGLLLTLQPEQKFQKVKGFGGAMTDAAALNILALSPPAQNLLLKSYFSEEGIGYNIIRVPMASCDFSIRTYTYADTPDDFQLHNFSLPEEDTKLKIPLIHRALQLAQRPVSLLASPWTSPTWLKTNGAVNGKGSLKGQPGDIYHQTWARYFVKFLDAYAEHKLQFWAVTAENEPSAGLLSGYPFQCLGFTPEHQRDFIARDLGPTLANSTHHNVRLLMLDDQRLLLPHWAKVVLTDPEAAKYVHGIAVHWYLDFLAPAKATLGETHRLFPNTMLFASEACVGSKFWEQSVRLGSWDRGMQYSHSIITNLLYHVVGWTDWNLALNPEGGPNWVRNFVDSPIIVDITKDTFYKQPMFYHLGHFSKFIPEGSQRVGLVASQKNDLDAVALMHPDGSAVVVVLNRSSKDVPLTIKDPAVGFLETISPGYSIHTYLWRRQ
Procedure, shortened: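 Normal human glucocerebrosidase (0.2 nM) with blue fluorogenic substrate (80 uM final) in citrate/phosphate pH 5.9 with 10mM sodium taurocholate, 0.01% tween-20; 40 min RT, NaOH/glycine stop; fluorescence Ex 365/Em 440; AC50 from a titration from 0.6 nM upwards.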

COc1ccc(-n2c(=O)c(-c3ccc(F)cc3)nc3cncnc32)cc1
inactive: activity change, negative = inhibition [1] 7.36% | Potency [2] | activity change, negative = inhibition [3] -20% | activity, negative = inhibition [4] 6.09% | Potency [5] > 9.22 µM | Potency [6] > 46 µM | Potency [7] | Potency [8] | Potency [9] | Potency [10] | Potency [11] | Potency [12] | outcome [13]

CN(C)c1cc(-c2cccc(NS(C)(=O)=O)c2)ncn1
active: Potency [2] 1.26 µM
inactive: activity change, negative = inhibition [1] 3.12% | activity change, negative = inhibition [3] 18.4% | activity, negative = inhibition [4] 1.39% | Potency [5] > 46 µM | Potency [6] > 46 µM | Potency [7] | Potency [14] | Potency [9] | Potency [10] | Potency [11] | Potency [12] | outcome [13]

COc1ccc(Oc2ncc3ncc(=O)n(C4CC4)c3n2)cc1
inactive: activity change, negative = inhibition [1] -1.59% | activity change, negative = inhibition [3] 5.04% | activity, negative = inhibition [4] -19.9% | Potency [5] > 9.22 µM | Potency [6] > 46 µM | Potency [7] | Potency [8] | Potency [14] | activation [15] -9.06% | Potency [9] | Potency [10] | Potency [11] | Potency [12] | outcome [13]
active: Potency [2] 5.01 µM

Cc1cccc(CNc2ccnc(-c3ccccc3Cl)n2)c1
inactive: activity change, negative = inhibition [1] -2.43% | activity change, negative = inhibition [3] -3.52% | activity, negative = inhibition [4] -10.7% | Potency [5] > 46 µM | Potency [6] > 46 µM | Potency [7] | Potency [14] | Potency [9] | Potency [10] | Potency [11] | outcome [13]
active: Potency [2] 1.58 µM | Potency [16] 3.98 µM | Potency [17] 1.26 µM | Potency [12] 28.2 µM

CCNc1ncc2nc(-c3cccs3)c(=O)n(CCc3ccccc3)c2n1
inactive: Potency [5] > 9.22 µM | Potency [6] > 46 µM | Potency [7] | Potency [14] | Potency [9] | Potency [10] | Potency [11] | Potency [12] | outcome [13]
active: Potency [2] 10 µM | activity, negative = inhibition [4] 98% [activator] | Potency [15] 1 µM

Cc1ccccc1-c1ccc2ncnc(NCc3cccnc3)c2c1
active: Potency [2] 0.251 µM | Potency [18] 0.794 µM | Potency [16] 1.58 µM | Potency [19] 2 µM | Potency [17] 1.58 µM | Potency [9] 14.1 µM | Potency [10] 11.2 µM | Potency [11] 11.2 µM
inactive: activity change, negative = inhibition [1] -2.6% | activity change, negative = inhibition [3] 2.06% | activity, negative = inhibition [4] -11% | Potency [5] > 46 µM | Potency [6] > 46 µM | Potency [7] | Potency [8] | Potency [14] | Potency [12] | outcome [13]

N#CCCn1c(=O)c(-c2ccc(Cl)cc2)nc2cnc(N3CCNCC3)nc21
inactive: Potency [20] > 11.4 µM | Potency [5] > 9.22 µM | Potency [6] > 46 µM | Potency [7] | Potency [8] | Potency [14] | Potency [9] | Potency [10] | Potency [11] | Potency [12] | outcome [13]

CN(C)c1ncc2nc(-c3ccc(Cl)cc3)c(=O)n(C[C@H]3CCCO3)c2n1
active: Potency [2] 3.98 µM
inactive: activity change, negative = inhibition [1] 9.11% | activity change, negative = inhibition [3] 21.9% | activity, negative = inhibition [4] 11.6% | Potency [5] > 9.22 µM | Potency [6] > 46 µM | Potency [7] | Potency [8] | Potency [9] | Potency [10] | Potency [11] | Potency [12] | outcome [13]

COCCn1c(=O)c(-c2ccc(Cl)cc2)nc2cnc(N(C)C)nc21
inactive: activity change, negative = inhibition [1] -3.17% | activity change, negative = inhibition [3] -3.15% | Potency [5] > 9.22 µM | Potency [6] > 46 µM | Potency [8] | Potency [9] | Potency [10] | Potency [11] | Potency [12] | outcome [13]
active: Potency [2] 1 µM

COc1ccc(-n2c(=O)c(CCc3ccccc3)nc3cnc(N4CCOCC4)nc32)cc1
active: Potency [2] 15.8 µM
inactive: activity change, negative = inhibition [1] -17% | activity change, negative = inhibition [3] -7.5% | activity, negative = inhibition [4] -13.2% | Potency [5] > 9.22 µM | Potency [6] > 46 µM | Potency [7] | Potency [8] | Potency [14] | Potency [9] | Potency [10] | Potency [11] | Potency [12] | outcome [13]

COc1cccc(Nc2ncc3nc(-c4cc(F)cc(F)c4)c(=O)n(C[C@H]4CCCO4)c3n2)c1
inactive: Potency [20] > 11.4 µM | activity, negative = inhibition [4] -10.3% | Potency [5] > 9.22 µM | Potency [6] > 46 µM | Potency [7] | Potency [8] | Potency [14] | Potency [9] | Potency [10] | Potency [11] | Potency [12] | outcome [13]

O=c1c(-c2cc(F)cc(F)c2)nc2cnc(N3CCOCC3)nc2n1Cc1ccc(F)cc1
inactive: Potency [20] > 11.4 µM | Potency [5] > 9.22 µM | Potency [6] > 46 µM | Potency [7] | Potency [8] | Potency [9] | Potency [10] | Potency [11] | Potency [12] | outcome [13]
active: Potency [15] 3.16 µM

Cc1cccc(CNc2ccnc(-c3ccccc3C(F)(F)F)n2)c1
active: Potency [2] 6.31 µM | Potency [12] 3.98 µM
inactive: activity change, negative = inhibition [1] -10.1% | activity change, negative = inhibition [3] 1.23% | activity, negative = inhibition [4] 5.48% | Potency [6] > 46 µM | Potency [7] | Potency [14] | activation [15] -2.48% | Potency [9] | Potency [10] | Potency [11] | outcome [13]
